In the library only some 9.2% were active in any assay of this set; here they are far more common.
Rab9 prom act – activators of Rab9 promoter; 320,000 tested, 2.8% active; Potency, µM (highest dose often 9.22 µM), without a hit: at the highest dose activation, negative = inhibition, most hits filed as activators; Huh7 Rab9 promoter-luciferase reporter, luminescence, 24 h; note: % of control where 0% means no effect; nearly all actives have a fitted effect of over 60% in size
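Huh7 cells stably carrying a Rab9 promoter-luciferase reporter, 1500 cells per well in OP-MEM I with 10% FBS, treated with compound 24 hours at 37C. Luciferase activity read by luminescence after 10 minutes with Amplite reagent.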
NPC1 promoter act – activates the NPC1 promoter | 320,000 tested, 2.4% active | Huh7 NPC1 promoter luciferase reporter, 24 h | Potency, µM (titrated, usually from 9.22 µM), for the others: at the top dose activation, hits mostly activators; note: % of control where 0% means no effect; nearly all actives have a fitted effect of over 60% in size
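Huh7 reporter cells (NPC1 promoter driving luciferase) are dosed with compound for 24 h at 37 °C, 5% CO2; luciferase detection reagent is then added and luminescence measured after 10 min at ambient temperature.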
SMN2 splice enh – SMN2 splice variant enhancement; 210,000 tested, 2.8% active; AID 1458; HEK293 SMN2-luciferase splicing reporter, luminescence, 30-36 h; Potency, µM (top dose mostly 46.1 µM), for inactives: top-dose activity change, positive = activation, hits mostly activators; note: % of control where 0% means no effect; nearly all actives have a fitted effect of over 55% in size
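HEK293 cells carry an SMN2 minigene-luciferase reporter in which exon 7 inclusion puts luciferase in frame. Cells were seeded at 2000 cells/well, attached for 10-12 hours, then exposed to compounds for 30-36 hours at 37C before ONE-Glo luminescence.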
FLuc counter – counter-screen for miR-21 project: firefly luciferase inhibitors or activators. P08659. purified FLuc, Km substrates, luminescence inhibition. Potency, µM (series often up to 57.5 µM), for the others: at the highest dose activity change, negative = inhibition, most hits filed as inhibitors. 360,000 tested, 6.9% active;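 note: plate controls were vehicle for no effect and reference inhibitor for full effect; nearly all actives have a fitted effect of over 55% in size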
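Purified P. pyralis luciferase, 10 nM final, with Km-level 10 uM D-luciferin and 10 uM ATP in 50 mM Tris acetate pH 7.5, 10 mM Mg acetate, 0.01% Tween-20, 0.05% BSA; 6-point qHTS titration about 60 µM downward; luminescence read.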
ELG1 genotoxic – genotoxicity induction in ELG1-luciferase HEK293T cells; AID 504466; 330,000 tested, 1.3% active; HEK293T ELG1-luciferase reporter, luminescence, 16 h; Potency, µM (titrated, usually from 46 µM), for inactives: at the highest dose activity change, positive = activation, actives largely listed as activators; note: % of control where 0% means no effect; nearly all actives have a fitted effect of over 60% in size
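Cells (2,000/well) expressing the ELG1-luciferase fusion are dosed by pin tool and kept 16 hr at 37 °C, 5% CO2. Signal comes from ONE-Glo luciferase reagent after 30 min at room temperature.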
ELG1 repair inh – ELG1-dependent DNA repair inhibition; HEK293T ELG1-luciferase reporter, luminescence, 16 h; DNA damage induced by 5-fluorouridine; Potency, µM (titrated, usually from 46.1 µM), without a hit: at the highest dose activity change, negative = inhibition, most hits filed as inhibitors; 330,000 tested, 2.3% active; note: % is set by controls: 0 for no effect and ±100 for the full control effect; nearly all actives have a fitted effect of over 55% in size
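5-Fluorouridine DNA damage + compound/DMSO, 2,000 cells/well, 16 h, 37 °C/5% CO2. ONE-Glo, 30 min RT, luminescence. Readout = decrease in reporter signal.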
ELG1 FLuc counter – luciferase inhibition in cell-free luciferin readout for ELG1 hits. 350 tested, 3% active. cell-free firefly luciferase luminescence counter-screen, ViewLux. AID 624247. shares compounds with ELG1 repair inh. Potency, µM (series often up to 46.1 µM), for inactives: at the highest dose activity change, negative = inhibition, hits mostly inhibitors; note: % is set by controls: 0 for no effect and ±100 for the full control effect
ELG1 Luc conf – inhibits ELG1-dependent DNA repair in HEK293T cells, confirmed; Potency, µM (titrated, usually from 46.1 µM), without a hit: top-dose activity change, negative = inhibition, hits mostly inhibitors; shares compounds with ELG1 repair inh; 670 tested, 68% active; AID 624248; HEK293T ELG1-luciferase levels, luminescence; cells co-treated with 5-fluorouridine; note: % is set by controls: 0 for no effect and ±100 for the full control effect; nearly all actives have a fitted effect of over 55% in size
Target sequence (Q96QE3 whole entry, looked up): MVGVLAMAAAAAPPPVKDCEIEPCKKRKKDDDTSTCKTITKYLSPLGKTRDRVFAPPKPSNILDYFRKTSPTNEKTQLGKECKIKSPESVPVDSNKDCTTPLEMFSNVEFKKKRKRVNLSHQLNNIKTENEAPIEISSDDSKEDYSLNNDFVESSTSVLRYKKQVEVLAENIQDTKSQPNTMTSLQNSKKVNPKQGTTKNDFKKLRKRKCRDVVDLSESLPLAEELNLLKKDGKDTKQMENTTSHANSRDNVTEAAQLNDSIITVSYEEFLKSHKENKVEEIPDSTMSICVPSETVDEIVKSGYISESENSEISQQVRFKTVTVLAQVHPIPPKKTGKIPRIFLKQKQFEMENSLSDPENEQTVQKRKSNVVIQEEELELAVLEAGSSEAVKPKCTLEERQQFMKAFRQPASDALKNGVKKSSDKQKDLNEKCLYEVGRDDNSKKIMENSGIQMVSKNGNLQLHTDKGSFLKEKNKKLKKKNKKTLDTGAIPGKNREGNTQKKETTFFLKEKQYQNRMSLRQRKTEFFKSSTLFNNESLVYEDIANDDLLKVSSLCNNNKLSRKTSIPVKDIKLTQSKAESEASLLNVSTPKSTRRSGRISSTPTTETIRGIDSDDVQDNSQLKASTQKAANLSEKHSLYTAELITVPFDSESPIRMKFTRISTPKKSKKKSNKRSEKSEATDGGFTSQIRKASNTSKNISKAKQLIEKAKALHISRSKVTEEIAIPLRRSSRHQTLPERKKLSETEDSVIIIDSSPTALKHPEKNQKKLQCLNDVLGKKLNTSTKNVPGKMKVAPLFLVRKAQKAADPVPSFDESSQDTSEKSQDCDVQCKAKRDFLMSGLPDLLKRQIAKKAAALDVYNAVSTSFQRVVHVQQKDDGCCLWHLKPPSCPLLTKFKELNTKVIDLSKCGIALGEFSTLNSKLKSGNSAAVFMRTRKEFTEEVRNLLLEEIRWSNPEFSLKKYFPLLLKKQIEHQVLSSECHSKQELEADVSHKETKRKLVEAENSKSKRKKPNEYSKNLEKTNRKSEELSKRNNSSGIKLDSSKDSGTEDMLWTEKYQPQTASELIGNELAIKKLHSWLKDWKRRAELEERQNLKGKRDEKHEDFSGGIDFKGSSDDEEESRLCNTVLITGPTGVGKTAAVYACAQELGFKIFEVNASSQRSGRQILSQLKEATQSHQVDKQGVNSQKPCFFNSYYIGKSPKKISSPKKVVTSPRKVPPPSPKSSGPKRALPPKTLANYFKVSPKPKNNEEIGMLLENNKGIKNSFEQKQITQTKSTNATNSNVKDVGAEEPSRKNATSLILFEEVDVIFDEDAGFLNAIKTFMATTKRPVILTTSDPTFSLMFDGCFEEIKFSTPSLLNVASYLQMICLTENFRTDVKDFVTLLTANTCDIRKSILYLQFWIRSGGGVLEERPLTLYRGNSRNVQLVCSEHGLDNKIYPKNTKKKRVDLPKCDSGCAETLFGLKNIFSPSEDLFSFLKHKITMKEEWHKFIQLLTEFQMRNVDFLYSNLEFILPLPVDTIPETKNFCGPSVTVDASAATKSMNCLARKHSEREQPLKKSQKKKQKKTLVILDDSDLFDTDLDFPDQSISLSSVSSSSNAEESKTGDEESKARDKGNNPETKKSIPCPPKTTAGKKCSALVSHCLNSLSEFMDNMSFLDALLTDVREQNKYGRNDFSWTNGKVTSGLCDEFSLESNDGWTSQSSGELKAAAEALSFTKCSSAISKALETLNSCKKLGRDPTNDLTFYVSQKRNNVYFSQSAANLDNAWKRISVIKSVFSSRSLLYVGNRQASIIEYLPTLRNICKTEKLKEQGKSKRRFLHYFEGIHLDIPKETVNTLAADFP
ELG1 MMS Luc – confirmation of human ELG1 repair inhibitors, MMS stimulated; shares compounds with ELG1 repair inh; HEK293T luciferase-tagged ELG1 level, MMS stimulated; Potency, µM (top dose mostly 46.1 µM), without a hit: at the highest dose activity change, negative = inhibition, most hits filed as inhibitors; 670 tested, 53% active; note: % is set by controls: 0 for no effect and ±100 for the full control effect; nearly all actives have a fitted effect of over 60% in size
ELG1 5-FU – confirmation of ELG1 repair inhibitors: viability with 5FU. shares compounds with ELG1 repair inh. cell viability with 5-FU, ELG1-dependent repair. Potency, µM (doses to about 46.1 µM), for the others: at the top dose activity change, negative = viability loss, actives largely listed as cytotoxic. 670 tested, under 10 active;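 note: ELG1-luc HEK293T cells cotreated with 5-fluorouridine at 10 µM final; viability measured 16 h after compound addition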
ELG1 MMS cell – confirmation of ELG1 repair inhibitors: viability with MMS; shares compounds with ELG1 repair inh; Cell viability with MMS, ELG1-dependent DNA repair; Potency, µM (highest dose often 46.1 µM), without a hit: at the highest dose activity change, negative = viability loss, most hits filed as cytotoxic; 670 tested, 33% active; AID 624251;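 note: ELG1-luc HEK293T cells co-treated with 10 µM MMS; viability read 16 h after compound addition; % is set by controls: 0 for no effect and ±100 for the full control effect; nearly all actives have a fitted effect of over 60% in size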
Cell viab unstim – affects unstimulated cell viability, ELG1 hit counter-screen | shares compounds with ELG1 repair inh | cell viability counter-screen, unstimulated, luminescence | Potency, µM (series often up to 45.9 µM), for inactives: at the top dose activity change, negative = loss of viability, usual class: cytotoxic | 900 tested, 8% active;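 note: compound exposure lasted 16 hours before reading; % is set by controls: 0 for no effect and ±100 for the full control effect; nearly all actives have a fitted effect of over 55% in size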
FLuc biochem – counter-screen for ELG1 repair inhibitors: firefly luciferase inhibition | purified firefly luciferase, luminescence counter-screen | Potency, µM (series often up to 57.5 µM), inactives show at the highest dose activity, negative = inhibition, hits mostly inhibitors | 350 tested, 10% active | shares compounds with ELG1 repair inh | AID 624253; note: % is set by controls: 0 for no effect and ±100 for the full control effect
An asterisk follows results filed as active; ? = inconclusive; / = not tested or not shown. Calls come from the whole dose curve; as a rule, active = well fitted curve in the direction sought with a large enough effect; inconclusive = small, poorly fitted or top-dose-only effect, or another doubt; inactive = no such curve, though single readings can be large; an effect the other way counts as inactive or inconclusive. Potency is the fitted concentration of half-maximal effect.

SMILES | Rab9 prom act | NPC1 promoter act | SMN2 splice enh | FLuc counter | ELG1 genotoxic | ELG1 repair inh | ELG1 Luc conf | ELG1 MMS Luc | ELG1 5-FU | ELG1 MMS cell | Cell viab unstim | others
O=C1CCCC(=NNC(=O)c2cc3ccccc3cc2O)C1 | / | / | / | / | ? | ? | / | / | / | / | -14%
Cc1ccc(S(=O)(=O)N2CCN(C(=O)COC(=O)CCOc3ccc(C(C)(C)C)cc3)CC2)cc1 | 0% | -9% | / | ? | -2% | 4% | / | / | / | / | /
COc1ccc(NC(=O)c2sc3nc(N4CCOCC4)c4c(c3c2N)CC(C)(C)OC4)cc1 | 0% | -4% | / | 4% | 19% | 0.41µM* | 0.35µM* | 15% | ? | -7% | -1% | ELG1 FLuc counter=4%;FLuc biochem=-9%
COc1cc2oc(=O)ccc2cc1[C@@H](O)[C@@H]1OC(C)(C)OC1(C)C | 0% | -5% | / | -2% | 1% | 0% | / | / | / | / | /
CCCCn1c(N)c(-c2nc3ccccc3o2)c2c([N+](=O)[O-])nn(C)c(=O)c21 | -5% | -3% | 0% | 6% | -1% | ? | ? | 9% | ? | 12% | 0%
Cc1ccc(-n2nc(CN3CCOCC3)c(-c3ccccc3)c2N)cc1Cl | -2% | -1% | 4% | -5% | -2% | 1.6µM* | 1.4µM* | 18µM* | ? | 25µM* | -1%
CCOc1cccc(-c2nnc3sc(-c4cc(OC)c(OC)c(OC)c4)nn23)c1 | -5% | 0% | 24% | 4% | 8% | 3.3µM* | ? | 15% | 4% | -3% | ?
O=C(Nc1ccccc1)c1nc[nH]c1C(=O)NCCCNC(=O)c1[nH]cnc1C(=O)Nc1ccccc1 | / | / | / | / | -6% | 2.9µM* | 4µM* | 11µM* | ? | -1% | -11%
Cc1ccccc1CC(=O)N1CCN(S(=O)(=O)c2ccc(Cl)s2)CC1 | / | / | / | / | -3% | ? | / | / | / | / | /
CC(C)(C)OC(=O)NCc1ccc(NC(=O)c2nc[nH]c2C(=O)NCCNC(=O)c2[nH]cnc2C(=O)Nc2ccc(CNC(=O)OC(C)(C)C)cc2)cc1 | / | / | / | / | -2% | 1.3µM* | 1.1µM* | 3.5µM* | 8% | ? | ?
COc1cccc(/C=N/NC(=O)c2ccc(-c3ccccc3)cc2)c1O | -29% | -33% | -78% | 2% | 2% | ? | / | / | / | / | /
COc1ccc(-c2cn3nc(N4CCCC(C(=O)Nc5cccc(Cl)c5C)C4)sc3n2)cc1 (centres undefined) | / | / | / | -14% | / | / | / | / | / | / | /
O=C(CCN1C(=O)NC2(CCCC2)C1=O)Nc1ccc(-c2nc3ccccc3s2)cc1 | 0.45µM* | 0.89µM* | / | / | ? | ? | / | / | / | / | ? | ELG1 FLuc counter=120%;FLuc biochem=3.7µM*
COc1ccc(NC(=O)c2c(N)c(C(=O)c3ccc(OC)cc3)n3ccccc23)cc1 | / | / | 4% | -5% | / | / | / | / | / | / | /
CN(C)S(=O)(=O)Oc1ccc(C(=O)Nc2ccc([N+](=O)[O-])cc2)cc1 | -2% | -21% | -39% | -1% | 4% | 2.9µM* | 0.71µM* | 3.1µM* | ? | ? | 3%
Cc1ccc2nc(N(Cc3cccnc3)C(=O)COc3ccccc3)sc2c1 | / | / | / | -7% | / | / | / | / | / | / | /
COc1ccccc1NC(=O)N(Cc1ccco1)Cc1cc2ccc(C)c(C)c2[nH]c1=O | -7% | -21% | -24% | ? | -24% | 8.2µM* | 4µM* | ? | 4% | ? | ? | ELG1 FLuc counter=10%;FLuc biochem=-17%
COc1ccc(-n2c(C)c(C(C)=O)c3cc(OC(C)=O)ccc32)cc1 | 5% | 6% | / | 3% | -11% | 0.82µM* | 0.63µM* | ? | 15% | 9% | -8% | ELG1 FLuc counter=-18%;FLuc biochem=-2%
O=C(CSc1nc2ccccc2nc1Cc1ccc(Cl)cc1)N1CCCc2ccccc21 | / | / | / | 2% | / | / | / | / | / | / | /
CCCCn1c(SCC(=O)Nc2nnc(CC)s2)nc2c1c(=O)n(C)c(=O)n2C | -12% | -9% | -40% | 4% | -18% | 2.5µM* | ? | 11% | -14% | ? | ?
Cn1cccc1/C=N\NC(=O)Cc1ccc(Br)c2ccccc12 | -12% | -14% | -59% | -13% | -6% | 3.7µM* | ? | 7.9µM* | -13% | 7.9µM* | ?
Cc1ccc(S(=O)(=O)NCc2ccncc2)c(C)c1C | -5% | -3% | / | -5% | 0% | 0% | 10% | 1µM* | -10% | 1.1µM* | ? | ELG1 FLuc counter=-8%;FLuc biochem=-4%
CCOc1ccc(NC(=O)Cn2c(=O)n(Cc3ccc4c(c3)OCO4)c(=O)c3ccc(C(=O)NC4CCCCC4)cc32)cc1 | / | / | 5% | -3% | / | / | / | / | / | / | /
Cc1cc(C)cc(-n2c(SCC(=O)Nc3ccccc3F)nc3c(oc4ccccc43)c2=O)c1 | / | / | -7% | -6% | / | / | / | / | / | / | /

From PubChem BioAssay
